Experimental data reported in PubChem BioAssay.
Calls of active or inactive are those of the source.

Columns and labels:
[1] = binders of probe aFSTL3 on microarray, primary screen, stem cell growth factor project, biochemical, small-molecule microarray, fluorescence 635/667 (AID 1064); conditions: higher = more signal;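 also: measures binding of the biotinylated anti-FSTL3 antibody to printed compounds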
[2] = binders from COS7 lysate, DM2A8 probe, primary screen, torsin A project, cell lysate, small-molecule microarray, fluorescence 635/667 (AID 1065); conditions: higher = more signal, COS7 lysate expressing mutant human TOR1A
[3] = binders of probe aFGF2 on microarray, primary screen, stem cell growth factor project, biochemical, small-molecule microarray, fluorescence 635/667 (AID 1067); conditions: higher = more signal;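 also: measures binding of biotinylated aFGF2 protein to printed compounds on slides; z-score merges feature fluorescence and signal-to-noise across triplicate slides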
[4] = binders of probe aFGF10 on microarray, primary screen, stem cell growth factor project, biochemical, small-molecule microarray, fluorescence 635/667 (AID 1071); conditions: higher = more signal;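 also: score merges 667 nm spot intensity and signal to noise from triplicate slides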
[5] = biological target: Neurogenic locus notch homolog protein 2 (Homo sapiens) (UniProt Q04721); assay: Notch2 binders on small-molecule microarrays, primary screen, biochemical, small-molecule microarray, 635 nm fluorescence, stem cell growth factors (AID 1073); conditions: Notch2 binding, higher = more signal
[6] = biological target: Pro-neuregulin-1, membrane-bound isoform (Homo sapiens) (UniProt Q02297); assay: NRG1 binders on small-molecule microarrays, primary screen, psychiatric disease protein project, biochemical, small-molecule microarray, fluorescence 635/667 (AID 1075); conditions: NRG1 binding, 635 nm fluorescence, higher = more signal;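 also: score combines 667 nm spot fluorescence with signal to noise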
Pro-neuregulin-1, membrane-bound isoform (Homo sapiens), sequence (Q02297 whole entry, looked up, the tested form may be a part, canonical isoform): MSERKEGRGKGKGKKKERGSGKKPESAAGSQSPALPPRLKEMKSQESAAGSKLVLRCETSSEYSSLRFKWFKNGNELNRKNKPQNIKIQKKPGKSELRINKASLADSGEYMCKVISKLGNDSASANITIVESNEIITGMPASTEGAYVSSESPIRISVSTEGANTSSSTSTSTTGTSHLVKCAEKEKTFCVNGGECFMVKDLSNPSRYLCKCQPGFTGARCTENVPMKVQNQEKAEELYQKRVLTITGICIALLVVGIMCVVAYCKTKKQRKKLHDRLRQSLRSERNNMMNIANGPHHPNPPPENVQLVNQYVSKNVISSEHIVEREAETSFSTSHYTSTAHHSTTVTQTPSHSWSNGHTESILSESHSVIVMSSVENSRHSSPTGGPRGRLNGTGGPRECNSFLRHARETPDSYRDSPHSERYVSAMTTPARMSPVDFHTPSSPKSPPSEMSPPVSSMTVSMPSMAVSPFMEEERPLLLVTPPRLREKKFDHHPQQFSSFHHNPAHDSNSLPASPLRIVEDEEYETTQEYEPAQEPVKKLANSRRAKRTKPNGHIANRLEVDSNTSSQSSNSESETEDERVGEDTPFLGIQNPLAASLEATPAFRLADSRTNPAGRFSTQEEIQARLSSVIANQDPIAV

[7] = test system: Neuregulin-1 EGF-like domain; assay: binders of neuregulin-1 EGF-like domain, primary screen, biochemical, small-molecule microarray, 635 nm fluorescence (AID 1081); conditions: small-molecule microarray binding, higher = more signal;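 also: binding of the protein to compounds printed on small-molecule microarray slides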
[8] = FRG1 promoter luciferase signal modulators, primary screen, FRG1 inhibition for FSHD, cell-based, C2C12 myotubes, firefly/Renilla luciferase, luminescence (AID 1084); conditions: higher = more signal, called active from +8 up or from −8 down
[9] = binders of probe aFST on microarray, primary screen, stem cell growth factor project, biochemical, small-molecule microarray, fluorescence 635/667 (AID 1086); conditions: higher = more signal;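 also: score merges 667 nm fluorescence with signal-to-noise of each printed compound spot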
[10] = binders of probe aHhip on microarray, primary screen, stem cell growth factor project, biochemical, small-molecule microarray, fluorescence 635/667 (AID 1087); conditions: higher = more signal;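 also: score merges spot fluorescence at 667nm with spot signal to noise ratio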
[11] = test system: PRMT1 (protein arginine N-methyltransferase 1); assay: PRMT1 binders on small-molecule microarrays, primary screen, biochemical, small-molecule microarray, 635 nm fluorescence (AID 1088); conditions: small-molecule microarray binding, higher = more signal;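 also: binding of Prmt1 protein to compounds spotted on small-molecule microarray slides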
[12] = yeast growth modulation, basal conditions, primary screen, YJM789 clinical isolate, OD600, 24 h (AID 1089);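 also: growth of clinical yeast isolate S. cerevisiae YJM 789 seeded 1000 cells per well; test concentration not given here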; conditions: S. cerevisiae YJM789 growth, higher = more signal, called active from +8 up or from −8 down
[13] = fission yeast growth modulation, primary screen, strain 972, OD600, 24 h, no modulator (AID 1090);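 also: basal condition with compound alone and no growth modifier present; test concentration not given here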; conditions: S. pombe 972 growth, higher = more signal, called active from +8 up or from −8 down
[14] = S. cerevisiae growth modulation with rapamycin, primary screen, strain BY4716, OD600, 96 h (AID 1091); conditions: higher = more signal, called active from +8 up or from −8 down; also: test concentration not given here
[15] = biological target: Torsin-1A-interacting protein 2 (Homo sapiens) (UniProt Q8NFQ8); assay: LULL1 binders on small-molecule microarray, primary screen, cell lysate, human LULL1 lysate, 635/667 nm fluorescence (AID 1092); conditions: hLULL1 lysate binding, 635 nm fluorescence, higher = more signal;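 also: probe is lysate of COS7 cells overexpressing human LULL1; score merges per-feature 667 nm fluorescence with signal-to-noise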
Torsin-1A-interacting protein 2 (Homo sapiens), sequence (Q8NFQ8 whole entry, looked up): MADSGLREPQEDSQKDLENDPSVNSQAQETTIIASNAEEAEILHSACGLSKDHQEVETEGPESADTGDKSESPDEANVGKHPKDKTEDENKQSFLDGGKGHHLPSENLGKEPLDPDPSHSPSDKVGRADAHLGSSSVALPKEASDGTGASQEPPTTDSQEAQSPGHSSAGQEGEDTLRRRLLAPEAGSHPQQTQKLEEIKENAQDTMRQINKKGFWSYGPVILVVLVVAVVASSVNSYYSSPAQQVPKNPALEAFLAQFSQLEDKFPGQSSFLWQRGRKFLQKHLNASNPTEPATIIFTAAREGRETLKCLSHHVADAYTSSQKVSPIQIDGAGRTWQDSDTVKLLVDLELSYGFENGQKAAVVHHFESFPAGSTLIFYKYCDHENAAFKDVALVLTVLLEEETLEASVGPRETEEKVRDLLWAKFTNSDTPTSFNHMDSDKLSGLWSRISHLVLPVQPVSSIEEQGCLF

[16] = E. coli growth modulation, two-sided OD650, primary screen, E. coli filamentation project, strain DRC41, 24 h (AID 1093); conditions: OD650, 24 h, higher = more signal, called active from +8 up or from −8 down;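 also: MC1000 strain lacking acrAB efflux and sulA so SOS filamentation is blocked; test concentration not given here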
[17] = small-molecule microarray binders of probe aLefty2, primary screen, biochemical, biotinylated probe, 635/667 nm fluorescence (AID 1094); conditions: higher = more signal;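 also: score merges spot fluorescence near 667 nm with spot signal-to-noise ratio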
[18] = test system: Noggin (protein binding on small-molecule microarray); assay: Noggin binders on small-molecule microarray, primary screen, biochemical, 635/667 nm fluorescence (AID 1095); conditions: 635 nm fluorescence, higher = more signal;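 also: score merges 667 nm feature fluorescence with signal to noise over triplicate slides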
[19] = biological target: Neurogenic locus notch homolog protein 3 (Homo sapiens) (UniProt Q9UM47); assay: NOTCH3 binders on small-molecule microarray, primary screen, biochemical, 635/667 nm fluorescence (AID 1096); conditions: NOTCH3 binding, 635 nm fluorescence, higher = more signal
Neurogenic locus notch homolog protein 3 (Homo sapiens), sequence (Q9UM47 whole entry, looked up): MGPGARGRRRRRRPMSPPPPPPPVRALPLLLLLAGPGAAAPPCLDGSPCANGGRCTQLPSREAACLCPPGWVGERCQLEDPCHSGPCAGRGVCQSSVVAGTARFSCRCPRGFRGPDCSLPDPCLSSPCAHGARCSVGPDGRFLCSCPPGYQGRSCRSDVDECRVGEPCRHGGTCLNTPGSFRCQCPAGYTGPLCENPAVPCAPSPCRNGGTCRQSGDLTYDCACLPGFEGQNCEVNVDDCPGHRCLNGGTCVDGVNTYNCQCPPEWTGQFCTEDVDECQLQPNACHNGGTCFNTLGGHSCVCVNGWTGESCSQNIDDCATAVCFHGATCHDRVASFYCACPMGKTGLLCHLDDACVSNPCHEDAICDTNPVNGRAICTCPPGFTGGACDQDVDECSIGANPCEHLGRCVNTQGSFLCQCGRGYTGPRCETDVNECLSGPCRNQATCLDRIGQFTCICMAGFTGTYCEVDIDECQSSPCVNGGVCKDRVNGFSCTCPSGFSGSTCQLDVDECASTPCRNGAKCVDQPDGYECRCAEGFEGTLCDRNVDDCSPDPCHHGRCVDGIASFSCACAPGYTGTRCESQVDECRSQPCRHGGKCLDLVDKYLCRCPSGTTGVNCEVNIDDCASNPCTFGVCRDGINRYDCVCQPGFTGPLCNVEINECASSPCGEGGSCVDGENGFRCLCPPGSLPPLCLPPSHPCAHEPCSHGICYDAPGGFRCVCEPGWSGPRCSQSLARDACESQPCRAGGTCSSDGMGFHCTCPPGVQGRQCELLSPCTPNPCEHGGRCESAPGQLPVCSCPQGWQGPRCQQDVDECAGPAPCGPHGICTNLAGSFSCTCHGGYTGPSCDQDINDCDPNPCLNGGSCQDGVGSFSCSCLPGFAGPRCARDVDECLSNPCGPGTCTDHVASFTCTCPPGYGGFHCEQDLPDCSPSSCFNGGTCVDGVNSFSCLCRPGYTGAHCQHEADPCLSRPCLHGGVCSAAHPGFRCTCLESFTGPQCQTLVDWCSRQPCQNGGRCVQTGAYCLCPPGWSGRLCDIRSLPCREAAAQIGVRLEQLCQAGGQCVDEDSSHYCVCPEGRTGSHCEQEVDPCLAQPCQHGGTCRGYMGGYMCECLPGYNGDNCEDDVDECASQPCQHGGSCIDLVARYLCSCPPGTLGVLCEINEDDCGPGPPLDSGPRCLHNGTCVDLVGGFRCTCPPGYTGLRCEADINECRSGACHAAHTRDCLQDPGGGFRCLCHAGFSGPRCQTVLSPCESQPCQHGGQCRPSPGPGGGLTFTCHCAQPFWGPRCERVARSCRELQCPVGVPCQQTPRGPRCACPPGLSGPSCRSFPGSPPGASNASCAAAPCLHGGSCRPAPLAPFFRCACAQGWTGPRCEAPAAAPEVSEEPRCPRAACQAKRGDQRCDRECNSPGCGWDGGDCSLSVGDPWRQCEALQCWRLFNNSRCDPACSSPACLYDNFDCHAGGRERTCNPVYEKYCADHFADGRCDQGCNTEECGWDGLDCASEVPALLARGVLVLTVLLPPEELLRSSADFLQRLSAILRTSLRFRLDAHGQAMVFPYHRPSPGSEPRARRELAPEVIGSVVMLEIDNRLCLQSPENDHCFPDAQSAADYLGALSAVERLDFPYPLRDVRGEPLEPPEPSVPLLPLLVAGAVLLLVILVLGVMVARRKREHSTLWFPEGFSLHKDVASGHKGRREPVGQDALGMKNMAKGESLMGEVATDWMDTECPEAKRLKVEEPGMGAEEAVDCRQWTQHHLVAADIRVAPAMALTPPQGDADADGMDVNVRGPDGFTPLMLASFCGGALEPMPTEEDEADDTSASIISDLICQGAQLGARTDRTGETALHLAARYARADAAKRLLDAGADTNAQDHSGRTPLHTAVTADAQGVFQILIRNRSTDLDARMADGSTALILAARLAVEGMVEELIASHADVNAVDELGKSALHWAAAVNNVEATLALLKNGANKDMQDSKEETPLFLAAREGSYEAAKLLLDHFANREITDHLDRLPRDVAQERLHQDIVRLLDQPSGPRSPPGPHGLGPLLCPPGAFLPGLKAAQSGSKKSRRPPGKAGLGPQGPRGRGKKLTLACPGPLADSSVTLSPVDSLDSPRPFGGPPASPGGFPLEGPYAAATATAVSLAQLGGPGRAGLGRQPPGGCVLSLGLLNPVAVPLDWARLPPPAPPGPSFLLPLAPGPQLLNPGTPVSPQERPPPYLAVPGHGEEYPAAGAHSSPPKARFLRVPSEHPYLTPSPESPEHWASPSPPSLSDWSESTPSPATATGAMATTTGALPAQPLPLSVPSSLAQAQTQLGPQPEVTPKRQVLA

[20] = small-molecule microarray binders of probe aEGFR, primary screen, biochemical, biotinylated probe, 635/667 nm fluorescence (AID 1097); conditions: higher = more signal;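 also: probe is a biotinylated anti-EGFR antibody binding compounds printed on slides; score combines fluorescence near 667 nm and signal to noise of each spot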

Structure (SMILES) | composite z-score [1] | composite z-score [2] | composite z-score [3] | composite z-score [4] | composite z-score [5] | composite z-score [6] | composite z-score [7] | z-score [8] | composite z-score [9] | composite z-score [10] | composite z-score [11] | z-score [12] | z-score [13] | z-score [14] | composite z-score [15] | z-score [16] | composite z-score [17] | composite z-score [18] | composite z-score [19] | composite z-score [20]
O=C1O[C@@H](c2ccccc2)[C@@H](c2ccccc2)N2[C@@H](c3ccc(OCCO)cc3)[C@]3(C(=O)Nc4ccccc43)[C@@H](C(=O)Nc3nc4ccccc4s3)[C@H]12 | 0.509 | 0.58 | 0.0732 | 0.962 | 1.49 | 1.45 | 1.3 | -3.08 (inactive) | 1.01 | 0.629 | 1.53 | 1.46 (inactive) | 1.15 (inactive) | 2.44 (inactive) | 3.34 | 0.344 (inactive) | 0.321 | 1.3 | 1.11 | 0.224
Cc1ccc(S[C@]2(C(=O)NCc3ccccc3)CC(=O)N(Cc3ccccc3Cl)[C@@H]2c2ccc(CO)cc2I)cc1 | 0.715 | -1.06 | -0.104 | -0.638 | -0.848 | 0.288 | 0.539 | -0.0143 (inactive) | -0.319 | -0.0645 | 1.08 | -3.68 (inactive) | -3.05 (inactive) | 0.103 (inactive) | 1.65 | -0.592 (inactive) | 0.114 | -1.07 | -0.109 | -0.168
O=C/C=C/c1ccc(Cl)cc1 | -0.0244 | -0.385 | 0.0086 | 0.439 | -0.885 | -0.476 | 0.651 | -0.678 (inactive) | -0.493 | -0.282 | -1.24 | -10.4 (active) | -20.1 (active) | -2.49 (inactive) | -1.2 | -0.767 (inactive) | -0.134 | -0.968 | -1.09 | -0.113
CC(c1ccccc1)C(O)C1C=CC2C(=O)NC(=O)C2N1Nc1ccccn1 (stereo not given) | 0.166 | -0.0988 | -0.044 | 0.306 | 1.5 | 0.142 | 1.33 | 1.14 (inactive) | 0.421 | -0.271 | 1.43 | 0.978 (inactive) | 0.704 (inactive) | 1.17 (inactive) | 1.52 | -0.88 (inactive) | 0.136 | 0.361 | 1.12 | -0.0159
[N-]=[N+]=NCc1ccccc1C[C@@]1(C(=O)NCC(O)CO)N=C(c2ccc(OCCCO)cc2)O[C@@H]1c1ccccc1CN=[N+]=[N-] (stereo not given in full) | 0.178 | -0.342 | 0.0587 | 0.939 | 1.43 | 1.34 | 1.21 | -0.429 (inactive) | 0.704 | -0.115 | 1.52 | -0.235 (inactive) | 0.648 (inactive) | 1.34 (inactive) | 3.68 | 0.526 (inactive) | 0.0942 | 0.875 | 0.474 | -0.197
CC(C)c1ccc(NN2C(C(O)c3c(F)cccc3Cl)C=CC3C(=O)N(c4ccccc4)C(=O)C32)cc1 (stereo not given) | 1.07 | 0.177 | 0.0923 | 0.653 | 1.52 | 1.31 | 0.973 | 2.73 (inactive) | 1.68 | -0.139 | 1.48 | 0.808 (inactive) | 1.83 (inactive) | 1.63 (inactive) | 3 | -2.2 (inactive) | 0.545 | -0.041 | 1.07 | 0.431
COC(=O)[C@]1(Cc2ccccc2N=[N+]=[N-])N=C(c2ccc(OCCCO)cc2)O[C@@H]1c1ccccc1N=[N+]=[N-] | -0.13 | -0.126 | -0.0512 | -0.102 | 0.374 | 0.46 | 1.1 | 3.58 (inactive) | 0.197 | -0.0994 | 0.822 | 0.189 (inactive) | -0.0643 (inactive) | 14.9 (active) | 0.59 | -0.962 (inactive) | -0.166 | 0.347 | 0.251 | -0.0656
CC(C)NC(=O)[C@@H]1c2ccccc2C(=O)N(Cc2ccccc2)[C@H]1c1ccc(CO)cc1 | 0.726 | 0.0445 | 0.0411 | 0.365 | -1.1 | 1.06 | 1.36 | -1.1 (inactive) | -0.194 | -0.191 | 0.347 | -0.726 (inactive) | -0.471 (inactive) | -0.945 (inactive) | 2.36 | -0.106 (inactive) | 0.12 | -0.905 | -0.376 | 0.243
CC(C)N1C(=O)[C@@]2(c3ccc([N+](=O)[O-])cc3)CC(=O)N(CC34CC5CC(CC(C5)C3)C4)[C@@H]2c2ccc(CO)cc21 | -0.448 | -1.26 | -0.188 | -0.373 | -1.16 | -0.34 | -0.867 | 0.63 (inactive) | -0.39 | -0.164 | 0.788 | 0.759 (inactive) | 0.652 (inactive) | -0.975 (inactive) | -0.0313 | -0.0342 (inactive) | -0.253 | -0.337 | 0.272 | -0.162
C=CCOC(=O)[C@@H]1[C@H]2C(=O)O[C@H](c3ccccc3)[C@H](c3ccccc3)N2[C@H](c2ccc(OCCOC(=O)[C@@H]3C[C@@H]4C(=O)NCC(=O)N4[C@@H]3c3cccc(OCCO)c3)cc2)[C@@]12C(=O)Nc1ccc(I)cc12 | -0.112 | 0.948 | -0.119 | 0.818 | 1.18 | 1.29 | 1.35 | 0.536 (inactive) | 0.272 | -0.0391 | 1.53 | 0.895 (inactive) | 1.01 (inactive) | 2.19 (inactive) | 2.53 | -0.637 (inactive) | -0.0654 | 1.14 | 1.1 | 0.0618
